In the supplement of paper PMC12632987:

T1: USP38, Q8NB14
T1 chain: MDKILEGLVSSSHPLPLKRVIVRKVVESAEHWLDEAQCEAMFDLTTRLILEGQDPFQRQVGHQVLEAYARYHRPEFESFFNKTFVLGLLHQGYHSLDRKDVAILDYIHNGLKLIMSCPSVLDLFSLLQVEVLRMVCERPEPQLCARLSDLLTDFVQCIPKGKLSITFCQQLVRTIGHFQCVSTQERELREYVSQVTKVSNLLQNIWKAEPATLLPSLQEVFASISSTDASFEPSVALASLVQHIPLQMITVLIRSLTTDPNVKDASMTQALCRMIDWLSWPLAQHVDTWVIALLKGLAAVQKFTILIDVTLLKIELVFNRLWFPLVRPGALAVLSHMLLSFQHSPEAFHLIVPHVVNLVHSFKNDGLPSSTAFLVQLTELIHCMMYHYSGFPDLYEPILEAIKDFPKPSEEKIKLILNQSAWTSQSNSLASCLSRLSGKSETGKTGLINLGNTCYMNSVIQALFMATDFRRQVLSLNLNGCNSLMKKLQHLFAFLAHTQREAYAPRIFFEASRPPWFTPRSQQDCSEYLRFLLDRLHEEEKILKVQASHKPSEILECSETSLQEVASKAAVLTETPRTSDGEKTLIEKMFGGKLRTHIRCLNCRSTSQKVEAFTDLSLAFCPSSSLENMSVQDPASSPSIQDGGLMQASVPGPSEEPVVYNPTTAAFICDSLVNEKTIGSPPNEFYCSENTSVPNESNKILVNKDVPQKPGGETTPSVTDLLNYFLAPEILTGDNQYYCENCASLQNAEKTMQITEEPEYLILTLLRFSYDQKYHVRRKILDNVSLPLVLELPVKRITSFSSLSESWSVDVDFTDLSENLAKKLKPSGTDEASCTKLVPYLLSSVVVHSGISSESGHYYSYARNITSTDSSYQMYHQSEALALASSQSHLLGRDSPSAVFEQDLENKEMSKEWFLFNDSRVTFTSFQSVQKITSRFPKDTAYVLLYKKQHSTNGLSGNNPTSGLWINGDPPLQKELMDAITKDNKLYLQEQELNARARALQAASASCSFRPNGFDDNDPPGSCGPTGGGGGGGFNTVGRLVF


Biological target: T1, USP38, Q8NB14
Assay: median log2 fold change of GCK-ALFA target abundance (FLAG IP / Myc IP barcode read proportion) (log2 ratio); each designed protein is fused to an ALFA-tag nanobody in HEK293 cells to bring the named protein to FLAG-tagged glucokinase (GCK); Myc marks an untargeted standard; higher = target protein stabilised (more abundant)
Settings: target protein: 3xFLAG-MCP-GCK-ALFA reporter; HEK293 landing pad (RPLP)
Method in brief: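 Binders fused to an ALFA nanobody were recombined as a library into HEK293 landing-pad cells, which were induced with 2 μg mL^−1 doxycycline and then transfected to express a FLAG-tagged target and a Myc-tagged standard. After 48 h, circular RNA barcodes recovered by anti-FLAG and anti-Myc immunoprecipitation of lysates were reverse transcribed, amplified and sequenced. Each binder's target abundance is the median log2 ratio of FLAG to Myc barcode read proportions, from barcodes present at ≥10^−7 in both replicates, binders carrying ≥3 barcodes per replicate, a 10^−6 pseudocount and pooled replicates.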

Row | Binder | median log2 fold change
1 | usp_38_diff_out_18_28_433 (protein) SLEANRALIAKYEAEADALIDEATKAATEGFLKYHENPDDEKLLEAINKLMDAVGKAAAAVRRMREHIHDPEAVAKYAKEFEKAKKEAEEKLKELKKLIK | 0.116
2 | usp_38_diff_out_18_28_420 (protein) MKEERLKKLEELEKRADALIDEYNELATKGFLKYHDDPSATEVLEAVNKLSDAVGAAAAAVNAMKENIDNEEAFEAEYKKFEEEEAKAKEYAEELKKLIA | 0.326
3 | usp_38_diff_out_18_30_436 (protein) SAEDEETERYIREALRKATAESLRELAERLERRLPDSPEAREIVALVREAARLLEEGTPEALAQAAALLRRALALLEADPRATDRELTALRGLLVVVEEL | 0.0576
4 | usp_38_diff_out_18_28_425 (protein) MREEVERRIAELEARADALIDRAEEVSTKAFLAYSEDPSSEELLKKNDELWDAVGAAAAAVREMRENRDDPEAVAREEERFREAAARAEALIKEIEKLIK | -0.0591
5 | usp_38_diff_out_18_31_437 (protein) SLREEAERVAEEARRLAEELKEKSKELKEAIKKGDKEKAEKLMEEMERLKEELGRAYLRLRDLAREDPSNRPLLKEVTKEANEAVDEYTEAEEAYFLFKA | -1.39
6 | usp_38_diff_out_18_28_426 (protein) MLEENKKKIEKAKEEADKLIDEANKVATEGFLKYSENPENEELLKKINELWDAVGKAAQAVNDMRENIEDEEAVEKNLKKFEEAKKEAEKLIEELKKLIE | 0.0382
7 | usp_38_diff_out_18_31_440 (protein) SLRERAERVREELERAAERMKRLAEELKEAIKAGDRERAERLMEEMDREMERLGRAYLELRDLAREDPSLRPLLKEAERRANEAVDAYTEAATAYHLFKA | -0.671
8 | usp_38_diff_out_18_28_428 (protein) SQEEIQKLIEENRKKTDELIDEANKVATEAYLAYHDNPEATELLEAVDKLWDALGKAAQAVNEMRENRDDPEKVKKEAAKFEEAAKKAEEYIKKIKELIA | 0.0104
9 | usp_38_diff_out_1_101_7 (protein) LEEELKKALEEFNETIDKAIKVYEEIAKLYKKMGKEEKAEKAERQRKALETWREDSTAFIEELAKEDLESALELAKLALENAKTILKEAEEELKKVKAEE | -0.366
10 | usp_38_diff_out_18_28_422 (protein) SLAERRALIEELKKEADELIDEYTELATEAFLAYHENPDAEELLAAADALSDAVGAAAAAVREMREHLEDEAKVEAYTKEFKAQKKEAKEKAKELKKLLA | -0.0738
11 | usp_38_diff_out_18_28_413 (protein) MREENRKRIEEMEKKADELIDEANEVATEGYLKYADDPSNEELLKAIRELMDAVGEAAAAVREARENIDDPEKVEEEEKRFEEAYEKAKKKIKEVKELIK | -0.0716
12 | usp_38_diff_out_18_28_419 (protein) MLEERQKKIEKLQKEADELIDKYTEAAEKGFLKYHEDPSAEEVLEAIKELSDHVGAAAAAVNEMKENIENEEKFEEELKKFKEHKKKALEALEKLKKLLA | 0.0382
13 | usp_38_diff_out_18_30_434 (protein) EEEDEETEEYIRNKLLEFTAESTRDLAERVRRRLPDSPRAREIARLLEEASELLKKRTPEALEEAARLLERALELAEADPRATDRLLTSLRGLLTVVKEL | -0.134
14 | usp_38_diff_out_18_31_442 (protein) SVVEEAKRVAKEALEAIEKLKKTIDELKKAIGKDPKKAEELLKKARELLKKFSELYLRLRDLRRQAPEQIRPLLEELEKKADEAIDKYEEAETAYFLAKA | -0.788
15 | usp_38_diff_out_1_101_6 (protein) IEKELKKALEEFNKTLDETIKVYEEIEKLYKEMGNEEKAERAQRQRDALETYRKDTTAFIEELYKEDPESALELAKLALENAKTILKEAEKELKEVKAEK | -0.129
16 | usp_38_diff_out_18_30_435 (protein) EEEDEETQKFIDEELRKILAESTEELAREVRRRLPDSPEAREIAELLEEASRLIKEGTPEALKKALEKLERALELLKKNPQAPDRLLTATAGMIEVLKEL | 0.231

Row | Binder | median log2 fold change
17 | usp_38_diff_out_1_101_8 (protein) LEEELEKALKEFNETIEKAMEAWKEIAKIYKELGNEEKAEKAERQLAALESYKKEHTKFIEELKKEDLESALELAKLSLKNAKSILKEAEERLKKAKALK | 0.118
18 | usp_38_diff_out_18_28_432 (protein) EEEEIKKLIEEAEKKMDELIDEYVKISTEGFLKINESDKGEELLEAINELADEVGKAAKAVNEMRKNRNDKEKVEEYLKKFEEAYKKAKEKIEEIKKLIE | -0.257
19 | usp_38_diff_out_1_101_12 (protein) LEAELAKAREAFRAAVAEVEAVLEEAEALAKAAGDAARAARWARQLAAVRAWRADLERTLEEIAAQDLESALELAKAALENAKTLLAEAKAELAAYKAKL | -0.00433
20 | usp_38_diff_out_18_28_415 (protein) MLEENRKKIEEAKKEADELIDKANKVATEGFLKYSEDPSNEELLKAVNELLDYVGKAAAAVVEMRENINDPEAVEEQLKKFKEAKEKAEKAIEEVKKLIA | 0.333
21 | usp_38_diff_out_1_101_4 (protein) MEERLEKAKKEIEEALEEIIKIYEETAKAAKAAGDEALAERWKRFAEAMRTYRESLERTLEELREQDLESALAFAEAALEVTKSLLKEAKEEAEKAKKAL | -0.644
22 | usp_38_diff_out_1_101_11 (protein) LEAELAAARAEFDAAAADLLAAARAALAEVKALGDAAAAARFARYLAAYESFIADTRRTADEIAEQDKESAIEFLKAATENLRTLKEEVEAELARIKAKL | -0.315
23 | usp_38_diff_out_18_28_427 (protein) ALAANQATIEKARAEADKLIDESNKILTEAYLAYHEDPSSKELLEAAKKLSDALGKAAQAVNDMRAHRHDAAAVAKHAKEFEKAAKEAKKAIEEIKKLLK | -0.128
24 | usp_38_diff_out_18_28_421 (protein) MREERRKRIEELEKEADELIDEYEKLAREAFLYYHENPEAEEVLEAARRLGDAVGKAAAAVNEMKENIDDEEKFEEYEEEFKRYKAEAKEYAEELKKLLA | -0.848
25 | usp_38_diff_out_18_28_429 (protein) SMEEIKKKIEEAEKEADALIDEANEVATQGFLAYHENPEKTELLEAVNELWDALGKAAQAVNDMRENKNNPEKVEKELKKFKEAAKAAKEKIAKIKELIA | -0.434
26 | usp_38_diff_out_18_28_431 (protein) AEAAIQAKIDAAEKEMDALIDEYVKVATEGFLALDESDKGEELEAAINELADAVGAAAAAVNEMRRNRDDPAAVDAQLAKFNAAKKKAKEKIKEIKKLLK | -0.437
27 | usp_38_diff_out_18_28_424 (protein) MAAEIQARIDAAKARADALIDEVEKVSTEAFLKYSEDPSMEELLEADRKLWDAAGTAAAAVRAMREHRDDPAAVDAELAVFEKAAAEAEKLIKEIKELIK | 0.0788
28 | usp_38_diff_out_18_28_414 (protein) MLEENKKKIEEMKKEADELIDKANEVMTQGYLAYADDPSNEELLKAIRELGDAVGAAAAAVREARENIENPEKVEKEKKKFEEAKKAAEEKIEEVKKLIA | 0.143
29 | usp_38_diff_out_18_28_416 (protein) MMKEIEEKIEKLEKEADELIDKATEAMTKGFLKINEDPNSEELIEAINKLSDAVGKAAHAVNLARRNKNNPEAVEKYEKEFEKAKKEAEKELKKLEELIK | -0.28
30 | usp_38_diff_out_18_31_441 (protein) SLRERGREVAERAREAIRRLRELAERLLEAIKEGKREEAEELAKEMDEELVELGRAYQELRDLAREDPSLRPLLKEVEEEANEAIDLYNKAMEELFLFKS | -0.642
31 | usp_38_diff_out_18_28_430 (protein) AEEEIKAKIEAAEKEMDKLIDEYVKVAEEAFLKLDESDKGEELEEAINKMADALGKAAAAVNEMRRNRDDPAAVEAELEKFKKAKKEAEEYIKKIKELLK | -0.244
32 | usp_38_diff_out_18_28_417 (protein) MLEERRERLKEMEKEADELIDKYNEAATKGFLYYHEHPEAEEVLEAVDKLSDAVGAAAAAVNEMRENIEDEEAFKKEEEKFKEYKKEAEKYLEELEKLIA | -0.307
